# Bioassay records as filed in PubChem BioAssay.
# Pol kappa inh-1: inhibitors of human DNA polymerase kappa; Potency, µM (highest dose often 107 µM), for inactives: at the top dose activity, negative = inhibition, most hits filed as inhibitors; AID 588579; hit rate 0.53% among 400,000; Q9UBT6; purified Pol kappa, fluorescent DNA synthesis assay, 10 min; further: potency means the concentration at half of the fitted maximal effect; on the % scale 0 is the no-effect control and ±100 the full control effect
#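 Pol kappa 10 nM + cpd, 15 min RT; start w/ substrate 50 nM final; fluorescence kinetic read, 0 and 10 min. Neg ctrl: buffer, no enzyme.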
# WRN helicase inh: inhibitors of human WRN helicase; Q14191; WRN helicase unwinding, fluorescent forked duplex, kinetic; Potency, µM (highest dose often 114 µM), for inactives: top-dose activity change, negative = inhibition, actives largely listed as inhibitors; hit rate 0.46% among 360,000; further: potency means the concentration at half of the fitted maximal effect; on the % scale 0 is the no-effect control and ±100 the full control effect; nearly all actives have a fitted effect of over 55% in size
#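 WRN at 20 nM final preincubated with compound 15 min at room temperature; reaction started with 100 nM fluorophore/quencher forked duplex oligonucleotide and 2 mM ATP final. Unwinding followed kinetically by red fluorescence (ex 525, em 598 nm).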
# Pol eta inh-1: inhibitors of human DNA polymerase eta; Q9Y253; recombinant Pol eta, fluorescent DNA replication assay; Potency, µM (series often up to 114 µM), for the others: top-dose activity change, negative = inhibition, usual class: inhibitors; hit rate 1.2% among 390,000; further: potency means the concentration at half of the fitted maximal effect; on the % scale 0 is the no-effect control and ±100 the full control effect
# Target sequence (Q9Y253 whole entry, looked up): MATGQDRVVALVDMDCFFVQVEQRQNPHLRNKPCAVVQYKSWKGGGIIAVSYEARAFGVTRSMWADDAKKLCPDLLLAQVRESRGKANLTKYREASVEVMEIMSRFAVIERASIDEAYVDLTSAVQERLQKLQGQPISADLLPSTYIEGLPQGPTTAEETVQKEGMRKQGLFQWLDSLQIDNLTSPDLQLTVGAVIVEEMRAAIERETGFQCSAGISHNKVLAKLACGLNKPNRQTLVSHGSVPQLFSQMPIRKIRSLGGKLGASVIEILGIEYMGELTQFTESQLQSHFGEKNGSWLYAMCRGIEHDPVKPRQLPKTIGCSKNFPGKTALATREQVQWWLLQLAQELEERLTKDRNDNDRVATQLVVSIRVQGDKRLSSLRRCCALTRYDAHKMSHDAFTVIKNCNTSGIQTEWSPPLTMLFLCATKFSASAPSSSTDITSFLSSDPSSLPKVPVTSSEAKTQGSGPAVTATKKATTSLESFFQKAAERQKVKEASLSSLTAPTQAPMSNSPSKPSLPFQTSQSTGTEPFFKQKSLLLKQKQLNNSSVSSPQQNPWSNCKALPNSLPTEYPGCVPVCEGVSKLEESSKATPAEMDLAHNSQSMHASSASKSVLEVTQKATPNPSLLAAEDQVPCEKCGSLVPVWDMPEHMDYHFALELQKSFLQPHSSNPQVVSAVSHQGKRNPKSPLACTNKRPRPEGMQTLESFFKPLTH
#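 Pol eta (10 nM) was preincubated with compounds for 15 min at room temperature, after which fluorescent replication substrate (50 nM final) was added to start the reaction. Fluorescence was read kinetically at 0 and 10 min.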
# PI5P4Ka inh: PI5P4K alpha (human) kinase inhibition | hit rate 1.2% among 330,000 | max response, % | PI5P4Kalpha enzyme, ADP-Glo luminescence, 60 min; hits give low values | AID 652105 | P48426; active means max response of -50% or lower; inconclusive means between -30% and -50%; inactive means -30% or higher; further: value at the top dose of about 77 µM; on the % scale 0 is the no-effect control and ±100 the full control effect
#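 Single end-point luminescence (ADP-Glo) quantified ADP from PI5P4Kalpha turnover; ATP 5 microM final, 1 h at RT, 0.1% CHAPS and 0.28 mM EGTA in HEPES pH 7.4.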
# POLB inh: blocks human DNA polymerase beta activity | P06746 | Pol beta primer extension/strand displacement, fluorescence kinetic | Potency, µM (series often up to 114 µM), without a hit: at the highest dose activity change, negative = inhibition, most hits filed as inhibitors | hit rate 1.3% among 340,000 | AID 485314; further: potency means the concentration at half of the fitted maximal effect; on the % scale 0 is the no-effect control and ±100 the full control effect
#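 Values derive from four-parameter Hill fits of normalized kinetic data: reads at 0 and 10 min following addition of 50 nM substrate to 10 nM Pol beta preincubated 15 min with compound.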
# Pol iota inh: blocks human DNA polymerase iota activity; Q9UNA4; Pol iota fluorescent replication assay, 10 min; Potency, µM (doses to about 115 µM), without a hit: top-dose activity, negative = inhibition, actives largely listed as inhibitors; hit rate 1% among 390,000; further: potency means the concentration at half of the fitted maximal effect
#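 Fluorescent replication assay read twice, at 0 min and 10 min after adding 50 nM (final) substrate. Enzyme (10 nM) and compounds were first incubated 15 min at room temperature; enzyme-free buffer wells were negative controls.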
# GALK inh confirm: galactokinase (human) inhibition, confirmation; Potency, µM (doses to about 115 µM), without a hit: at the top dose activity, negative = inhibition, usual class: inhibitors; hit rate 70% among 150; shares compounds with Pol eta inh-1; purified GALK, Kinase-Glo ATP depletion luminescence; AID 2015
# GALK redox cs: redox cycling activity in phenol red-HRP assay; shares compounds with Pol eta inh-1; Phenol red-HRP H2O2 redox cycling, absorbance 600 nm; Potency, µM (series often up to 115 µM), inactives show at the highest dose activity change, negative = H2O2 signal, most hits filed as inhibitors; hit rate 40% among 150; AID 2035
# HEK293 viability: reduces HEK-293 cell viability in GALK counter-screen; HEK-293 viability, ATP luminescence (CellTiter-Glo), 24/48 h; shares compounds with Pol eta inh-1; Potency, µM (titrated, usually from 46.1 µM), for the others: at the highest dose activity change, negative = cytotoxicity, hits mostly inhibitors; hit rate 10% among 170; further: potency means the concentration at half of the fitted maximal effect; on the % scale 0 is the no-effect control and ±100 the full control effect
# Pol kappa inh-2: Pol kappa (human) inhibition, cherry-pick confirmation; Potency, µM, most hits filed as inhibitors; shares compounds with Pol eta inh-1; purified Pol-kappa, fluorescent strand-displacement substrate; hit rate 76% among 920; further: potency means the concentration at half of the fitted maximal effect
# Pol eta inh-2: confirmation of human DNA polymerase eta inhibitors | hit rate 64% among 2,600 | Potency, µM, actives largely listed as inhibitors | shares compounds with Pol eta inh-1 | Pol eta primer extension, TAMRA/BHQ fluorescence, 10 min; further: potency means the concentration at half of the fitted maximal effect
# Starred values were filed as active, the others as inactive; ? = inconclusive; / = no result given; [ ] = remark or other dose. Sampled rows, rich in hits. Any-hit rate of the full collection: about 2.8%. Unless noted, the call rests on the fitted dose curve; in most records, active means well fitted curve in the direction sought with a large enough effect; inconclusive means small, poorly fitted or top-dose-only effect, or another doubt; inactive means no such curve, though single readings can be large; an effect the other way counts as inactive or inconclusive.
SMILES,Pol kappa inh-1,WRN helicase inh,Pol eta inh-1,PI5P4Ka inh,POLB inh,Pol iota inh,Pol eta inh-2,others
COc1cc([N+](=O)[O-])cc(/C=N/NC(=O)c2cc(C)nc3ccccc23)c1O,-10.0%,-11.5%,-10.9%,-26.7,-6.2%,?,/,
Cc1ccc(C)c(SCC(=O)NCc2ccco2)c1,-6.0%,0.7%,-14.2%,-6.9,?,-1.1%,/,
COCCN(C(=O)c1cccc(-n2cnnn2)c1)c1c(N)n(CC(C)C)c(=O)[nH]c1=O,-5.8%,5.9%,-8.2%,-1.4,/,-11.5%,/,
COc1ccccc1-c1noc(-c2ccc(NCc3ccco3)c([N+](=O)[O-])c2)n1,-2.8%,/,-2.3%,/,-28.8%,-2.5%,/,
O=C(/C=C\c1ccco1)NC(=S)Nc1ccccc1O,?,?,22.4µM*,-53.0*,56.2µM*,?,?,
CC1CCC(C(C)C)C(OC(=O)COC(=O)c2ccc(N)cc2)C1 (stereo unspecified),-10.3%[60.1 µM],-12.2%,?,25.9,0.2%,?,/,
C=CCc1ccccc1OCCSc1nc(-c2ccc(C(C)(C)C)cc2)nc2cc(=O)[nH]n12,-32.3%,/,?,/,39.8µM*,?,75.7*,
Cc1oc2c(O)c(O)ccc2c(=O)c1-c1ccccc1,?,-12.0%,-19.4%,-0.8,?,?,/,
COc1cc(-c2cc(=O)c3c(O)c(OC)c(OC)cc3o2)cc(OC)c1O,79.4µM*,?,22.4µM*,-27.4,28.2µM*,?,67.5*,
COc1ccc(C(=O)NNC(=O)Cc2coc3cc(OC)ccc23)cc1,?,-35.5%,20µM*,?,/,?,?,
N/C(=N\OC(=O)c1cccc([N+](=O)[O-])c1)c1ccccn1,4.1%,1.1%,-10.9%,-7.2,-8.8%,11.8%,/,
COc1ccc(C(CC(=O)N2CCOCC2)c2c(OC)cc(OC)c3c(-c4ccccc4)cc(=O)oc23)cc1 (stereo unspecified),?,-11.7%[11.6 µM],39.8µM*,?,35.5µM*,70.8µM*,?,
COc1ccc(NS(=O)(=O)c2cc3c(cc2C)N(C(C)=O)CCO3)cc1OC,3.5%,-5.0%,1.1%,-1.4,-17.8%,36.9%,/,
O=C(O)c1cccc(-n2cccc2C=C2C(=O)c3ccccc3C2=O)c1,-42.6%,?,15.8µM*,-11.2,?,?,75.7*,
COc1ccc(N2CC(NC(=O)c3ccc(S(=O)(=O)N4CCOCC4)cc3)CC2=O)cc1OC (stereo unspecified),-9.3%[60.1 µM],/,-20.2%,/,48.3%,2.4%,/,
Cc1ccc(C(c2ccc(C)o2)c2cccc([N+](=O)[O-])c2O)o1,?,?,17.8µM*,-55.7*,?,?,84.9*,
O=C1CSC(=S)N1/N=C/C=C/c1ccccc1,?,-27.5%,14.1µM*,-63.0*,28.2µM*,20µM*,?,
O=c1c(C=Nc2cccc(C(F)(F)F)c2)c[nH]n1-c1cccc(Cl)n1,-1.9%,?,89.1µM*,/,?,-8.3%,?,
